The campaign covered roughly 39,000 compounds. About 3,300 (8.5%) were called active. The list comes from a sample in which actives are over-represented; it also holds similar structures and randomly drawn compounds.
tested on: HepG2; assay: cytotoxicity call (relative viability < 0.9); conditions: 10 µM

Structure (SMILES)	cytotoxicity call
Cc1ccc(N2C(=O)c3ccccc3[C@](C)(C(=O)NCCN3CCOCC3)[C@@H]2c2ccc(CO)cc2)nc1	inactive
C[C@H]1CN([C@@H](C)CO)C(=O)c2cc(NC(=O)Nc3ccc(C(F)(F)F)cc3)ccc2O[C@H]1CN(C)Cc1ccc2c(c1)OCO2	active
O=C(Nc1ccc(Cl)cc1)Nc1ccc(Cl)c(Cl)c1	active
C[C@@H]1CN([C@@H](C)CO)C(=O)c2cc(C#Cc3ccccc3F)cnc2O[C@H]1CN(C)S(=O)(=O)c1ccccc1F	active
COc1ccccc1CNC(=O)C[C@H]1C[C@H]2c3cc(NC(=O)Nc4ccc(C(F)(F)F)cc4)ccc3O[C@H]2[C@H](CO)O1	inactive
C[C@@H]1CN([C@@H](C)CO)C(=O)Cc2cc(NS(=O)(=O)c3ccc(Cl)cc3)ccc2O[C@@H]1CN(C)C	inactive
C[C@H]1CN([C@@H](C)CO)C(=O)Cc2cc(NC(=O)Nc3ccc4c(c3)OCO4)ccc2O[C@@H]1CN(C)Cc1ccc(Oc2ccccc2)cc1	inactive
COc1ccc2c(=O)cc(-c3ccccc3)oc2c1OC	inactive
Cc1cccc(C)c1OC[C@@H](C)N	inactive
Nc1nc2c(ncn2COCCO)c(=O)[nH]1	inactive
COc1ccc2c3c([nH]c2c1)[C@H](CO)N(C[C@]13CCN(CC1)Cc1cc(ccc1F)F)C(=O)Nc1ccc(cc1)F	inactive
Cc1ccc(S(=O)(=O)N(C)C[C@@H]2Oc3ccc(NC(=O)C4CC4)cc3C(=O)N([C@@H](C)CO)C[C@H]2C)cc1	active
Cc1ccc(S(=O)(=O)Nc2ccc3c(c2)CC(=O)N([C@@H](C)CO)C[C@@H](C)[C@H](CN(C)Cc2ccc(C(F)(F)F)cc2)O3)cc1	inactive
Cc1ccc(C(=O)Nc2ccc(Oc3cc4cnn(C)c4cc3-c3cn[nH]c3)c(F)c2)c(=O)n1-c1ccc(F)cc1	active
C[C@@H]1CN([C@@H](C)CO)C(=O)c2c(c3ccccc3n2C)-c2ccccc2CO[C@@H]1CN(C)C(=O)c1cc(Cl)cc(Cl)c1	active
Cc1ccc(S(=O)(=O)N(C)C[C@@H]2OCCCC[C@H](C)Oc3ccc(NC(=O)Nc4cccc5ccccc45)cc3C(=O)N([C@H](C)CO)C[C@@H]2C)cc1	inactive
CC(C)C[C@@H]1NC(=O)[C@@H](C(C)C)NC(=O)[C@@H]2CCCN2C(=O)[C@@H](CC(=O)O)NC(=O)[C@@H](Cc2c[nH]c3ccccc23)NC1=O	inactive
CCC(=C(c1ccccc1)c1ccc(OCCN(C)C)cc1)c1ccccc1.O=C(O)CC(O)(CC(=O)O)C(=O)O	inactive
C=CCOC(=O)[C@H]1[C@@H]2C(=O)O[C@@H](c3ccccc3)[C@@H](c3ccccc3)N2[C@@H](c2ccc(OCCOC(=O)[C@H]3C[C@H]4C(=O)N[C@@H](Cc5ccccc5)C(=O)N4[C@H]3c3ccc(O)cc3)cc2)[C@]12C(=O)Nc1ccc(I)cc12	inactive
Cc1cc(C(=O)Nc2cccc3c2O[C@@H](CN(C)C(=O)NC2CCCCC2)[C@H](C)CN([C@@H](C)CO)C3=O)n(C)n1	inactive
CCS(=O)(=O)N1C[C@]2(C1)CN([C@H](CO)c1c2c2ccc(cc2n1C)OC)C(=O)Nc1cccc(c1)F	inactive
COc1ccccc1S(=O)(=O)N(C)C[C@H]1OCc2cn(nn2)CCCC(=O)N([C@H](C)CO)C[C@@H]1C	inactive
C[C@H](CO)N1C[C@H](C)[C@@H](CN(C)Cc2ccc(Cl)c(Cl)c2)OCCCC[C@H](C)Oc2ccc(NS(=O)(=O)c3cccs3)cc2C1=O	inactive
Cc1ccc(S(=O)(=O)N2C[C@@H](O)COC[C@H]3O[C@H](CC(=O)N[C@@H]4CCN(Cc5ccccc5)C4)CC[C@@H]32)cc1	inactive

Structure (SMILES)	cytotoxicity call
COc1ccc(C=CC(=O)c2cc(O)ccc2O)cc1	active
O=C(C[C@@H]1C[C@H]2c3cc(NC(=O)c4ccc5c(c4)OCO5)ccc3O[C@H]2[C@H](CO)O1)NCCc1ccccc1	inactive
Cc1ncc(NC(=O)c2ccc(CN3CCN(C)CC3)c(C(F)(F)F)c2)cc1Nc1nccc(-c2cccnc2)n1	active
COCCOC(=O)N1C(=O)[C@@]2(c3cc(C#CC4=CCCCC4)ccc31)[C@H](c1ccc(OCCO)cc1)N1[C@H](c3ccccc3)[C@H](c3ccccc3)OC(=O)[C@H]1[C@@H]2C(=O)N1CCc2cc(OC)c(OC)cc2C1	active
COC(=O)C[C@@H]1CC[C@@H]2[C@H](COC[C@@H](O)CN2S(=O)(=O)c2cn(C)cn2)O1	inactive
C[C@H](CO)N1C[C@H](C)[C@@H](CN(C)Cc2ccc(Oc3ccccc3)cc2)Oc2ccc(NC(=O)Nc3ccc(F)cc3)cc2CC1=O	active
CCCNC(=O)N1C[C@H](O)COC[C@H]2O[C@@H](CC(=O)NCCCN3CCOCC3)CC[C@@H]21	inactive
C[C@@H]1CN([C@@H](C)CO)C(=O)c2cccc(NS(=O)(=O)c3cn(C)cn3)c2O[C@@H]1CN(C)S(=O)(=O)c1ccc(F)cc1	inactive
C[C@@H]1CCCCO[C@H](CN(C)Cc2ccc3c(c2)OCO3)[C@H](C)CN([C@H](C)CO)C(=O)c2cc(NC(=O)Nc3ccc4c(c3)OCO4)ccc2O1	active
C[C@@H]1CCCCO[C@@H](CN(C)Cc2ccc(Cl)c(Cl)c2)[C@H](C)CN([C@@H](C)CO)C(=O)c2cc(NC(=O)C3CCCCC3)ccc2O1	inactive
O=C(C[C@@H]1CC[C@@H]2[C@H](COC[C@H](O)CN2C(=O)Nc2cccc(F)c2)O1)NCCCN1CCOCC1	inactive
C[C@@H]1CCCCO[C@H](CN(C)Cc2ccc(C(F)(F)F)cc2)[C@@H](C)CN([C@@H](C)CO)C(=O)c2cc(N(C)C)ccc2O1	inactive
CC(=O)O[C@H]1CC[C@]2(C)[C@H]3CC[C@@]4(C)[C@H](c5ccoc5)OC(=O)[C@H]5O[C@]54[C@]3(C)[C@H](OC(C)=O)C[C@H]2C1(C)C	inactive
C[C@H](CO)N1C[C@H](C)[C@@H](CN(C)S(C)(=O)=O)Oc2ccc(NC(=O)Nc3ccc(C(F)(F)F)cc3)cc2CC1=O	inactive
CC(C)NC(=O)N(C)C[C@H]1Oc2c(NC(=O)Nc3ccc4c(c3)OCO4)cccc2C(=O)N([C@H](C)CO)C[C@H]1C	inactive
Nc1nnc([C@H]2CCCO2)o1	inactive
CS(=O)(=O)O.OC(CCN1CCCCC1)(c1ccccc1)c1ccccc1	inactive
C[C@@H]1CN([C@@H](C)CO)C(=O)c2cc(NC(=O)Cc3cn(C)c4ccccc34)ccc2O[C@H]1CN(C)CC1CCCCC1	inactive
C[C@@H]1CCCCO[C@H](CN(C)S(=O)(=O)c2ccccc2)[C@H](C)CN([C@@H](C)CO)C(=O)c2cc(NC(=O)Nc3ccc(C(F)(F)F)cc3)ccc2O1	active
COc1ccc2cc1/C=C\NC(=O)[C@H](Cc1ccccc1)NC(=O)[C@@H]1[C@H](CCN1C(=O)[C@@H](NC(=O)[C@@H](C)N(C)C)C(C)C)O2	inactive
CC(C)=CCc1c2c(c3occ(-c4ccc(O)c(O)c4)c(=O)c3c1O)C=CC(C)(C)O2	active
C[C@H]1CCCCO[C@H](CN(C)Cc2ccc(C(=O)Nc3ccccc3N)cc2)[C@@H](C)CN([C@@H](C)CO)C(=O)c2cc(N(C)C)ccc2O1	inactive
C[C@@H]1CN([C@H](C)CO)C(=O)c2cc(NC(=O)c3ccccc3)ccc2O[C@@H](C)CCCCO[C@H]1CN(C)S(=O)(=O)c1ccc(Cl)cc1	active
C[C@H](CO)N1C[C@H](C)[C@H](CN(C)S(=O)(=O)c2cn(C)cn2)Oc2ncc(-c3ccccc3)cc2C1=O	inactive

Structure (SMILES)	cytotoxicity call
C[C@@H]1CCCCO[C@@H](CN(C)C(=O)Nc2ccc3c(c2)OCO3)[C@@H](C)CN([C@@H](C)CO)C(=O)c2cc(NC(=O)NC3CCCCC3)ccc2O1	inactive
Cc1noc(C)c1NC(=O)Nc1ccc2c(c1)C(=O)N([C@H](C)CO)C[C@H](C)[C@H](CN(C)Cc1ccc(Cl)c(Cl)c1)O2	inactive
C[C@H]1CN([C@@H](C)CO)C(=O)Cc2cc(NS(=O)(=O)c3cn(C)cn3)ccc2O[C@@H]1CN(C)Cc1ccccc1	inactive
COCC(=O)N(C)C[C@H]1Oc2cc(-c3ccc(C#N)cc3)ccc2S(=O)(=O)N([C@H](C)CO)C[C@@H]1C	inactive
COc1ccc(CN(C)C[C@@H]2OCCCC[C@H](C)Oc3ccc(NC(=O)CCC(F)(F)F)cc3C(=O)N([C@H](C)CO)C[C@@H]2C)cc1	inactive
C=C[C@](C)(O)CCC=C(C)C	inactive
C[C@H]1CCCCO[C@@H](CN(C)Cc2ccc(Cl)c(Cl)c2)[C@@H](C)CN([C@@H](C)CO)C(=O)c2cc(NC(=O)Nc3ccc(C(F)(F)F)cc3)ccc2O1	inactive
C[C@@H]1CCCCO[C@@H](CN(C)C(=O)C2CCCCC2)[C@H](C)CN([C@H](C)CO)C(=O)c2cc(NS(=O)(=O)c3cccs3)ccc2O1	inactive
C[C@@H]1CN([C@@H](C)CO)C(=O)c2cc(C3=CCCC3)cnc2O[C@H]1CN(C)C(=O)Nc1ccc(C(F)(F)F)cc1	inactive
C[C@H](CO)N1C[C@H](C)[C@H](CN(C)Cc2ccc(C(=O)Nc3ccccc3N)cc2)Oc2c(NC(=O)Nc3ccc(F)cc3)cccc2C1=O	inactive
Cc1ccc(S(=O)(=O)Nc2ccc3c(c2)C(=O)N([C@@H](C)CO)C[C@H](C)[C@@H](CN(C)Cc2ccc(Cl)c(Cl)c2)O3)cc1	inactive
C[C@@H]1CCCCO[C@@H](CN(C)Cc2ccc(C(=O)Nc3ccccc3N)cc2)[C@@H](C)CN([C@H](C)CO)C(=O)c2cc(NC(=O)c3ccncc3)ccc2O1	inactive
C[C@@H]1CN([C@H](C)CO)C(=O)c2cc(NS(=O)(=O)c3cccs3)ccc2O[C@@H]1CN(C)Cc1ccncc1	inactive
C[C@@H]1CN([C@H](C)CO)C(=O)c2cccc(NS(=O)(=O)c3cccs3)c2O[C@@H]1CN(C)Cc1ccc(Cl)c(Cl)c1	inactive
C[C@H](CO)N1C[C@H](C)[C@@H](CN(C)Cc2ccc3c(c2)OCO3)Oc2ccc(NC(=O)Nc3cccc4ccccc34)cc2CC1=O	inactive
CC(CN)(Cc1ccccc1Cl)C(=O)O (configuration not stated)	inactive
Cc1noc(C)c1NC(=O)Nc1ccc2c(c1)C(=O)N([C@H](C)CO)C[C@H](C)[C@H](CN(C)S(=O)(=O)c1cn(C)cn1)O2	inactive
C[C@H]1CN([C@@H](C)CO)C(=O)c2cccc(NC(=O)Nc3ccccc3)c2O[C@H]1CN(C)Cc1ccc(-c2ccccc2)cc1	inactive
C[C@@H]1CN([C@H](C)CO)C(=O)c2cc(Br)cnc2O[C@H]1CN(C)C(=O)Nc1ccccc1F	inactive
C[C@@H]1CN([C@H](C)CO)C(=O)c2cc(NS(C)(=O)=O)ccc2O[C@H]1CN(C)Cc1ccc(C(F)(F)F)cc1	inactive
C[C@@H]1CN([C@H](C)CO)C(=O)c2cc(NC(=O)Nc3cccc4ccccc34)ccc2O[C@H]1CN(C)Cc1ccncc1	inactive
C[C@@H]1CCCCO[C@H](CN(C)Cc2ccc(C(F)(F)F)cc2)[C@@H](C)CN([C@H](C)CO)C(=O)c2cc(NC(=O)Nc3ccc(F)cc3)ccc2O1	inactive
